Laboratory results: ChEMBL document CHEMBL4513142, “CO-ADD screening of Indiana University - Purdue University Indianapolis (USA) compounds”
Several values for one entry are separate records, joined by “and”; a condition that tells them apart may be missing. Equal values may be shown once. Results with a measured potency or affinity are listed apart.

How the values were obtained:
Staphylococcus aureus = conditions: Concentration 32 ug.mL-1, ASSAY_TEST Inhibition of Bacterial Growth, detection method Absorption (OD600), MEDIA CAMHB, plate type 384well, NBS, CORNING #3640, time 18 hr
Escherichia coli = conditions: Concentration 32 ug.mL-1, ASSAY_TEST Inhibition of Bacterial Growth, detection method Absorption (OD600), MEDIA CAMHB, plate type 384well, NBS, CORNING #3640, time 18 hr

Question: With [C-]#[N+]c1ccc(C(=O)NC(CC=C)C(=O)NCCC)cc1 (stereo not given) as the compound, how does the Inhibition (Staphylococcus aureus) read?
Answer: Its Inhibition is 14.2%.

Question: And the Inhibition (Escherichia coli)?
Answer: The Inhibition was 6.66%.

Question: For C[C@H](NC(=O)c1ccccc1Cl)C(=O)O, which Inhibition (Staphylococcus aureus; 32 ug/mL) is on record?
Answer: Its Inhibition is 13.46% and 14.36%.

Question: And the Inhibition (Escherichia coli; 32 ug/mL)?
Answer: The Inhibition was 2.9% and -3.06%.

Question: For [C-]#[N+]c1ccc(C(=O)NC(Cc2ccc(C(F)(F)F)cc2)C(=O)NCCC)cc1 (stereo not given), which Inhibition (Staphylococcus aureus) is on record?
Answer: The Inhibition was 24.86%.

Question: And the Inhibition (Escherichia coli)?
Answer: The Inhibition was 13.88%.

Question: For [C-]#[N+]c1ccc(C(=O)NC(Cc2ccc(F)cc2)C(=O)NCCC)cc1 (stereo not given), which Inhibition (Staphylococcus aureus) is on record?
Answer: The Inhibition was 26.08%.

Question: What about the Inhibition (Escherichia coli) of the same compound?
Answer: Its Inhibition is 15%.

Question: What does the source list for COc1cc(C(=O)N[C@@H](CC(C)C)C(=O)O)ccc1O?
Answer: Inhibition (Staphylococcus aureus; 32 ug/mL): 20.35% and 19.19%; Inhibition (Escherichia coli; 32 ug/mL): 10.4% and 9.74%

Question: NC(Cc1ccc(F)cc1)C(=O)O.O=C(O)C(F)(F)F (stereo not given) was tested. Which Inhibition (Staphylococcus aureus; 32 ug/mL) did it give?
Answer: The Inhibition was 15.79% and -3.39%.

Question: And the Inhibition (Escherichia coli; 32 ug/mL)?
Answer: The Inhibition was 9.45% and 2%.

Question: For O=C(NC(CCCc1ccccc1)C(=O)O)c1cccc2ccccc12 (stereo not given), which Inhibition (Staphylococcus aureus; 32 ug/mL) is on record?
Answer: The Inhibition was 21.08% and 19.14%.

Question: With NC(Cc1cccc(F)c1)C(=O)O.O=C(O)C(F)(F)F (stereo not given) as the compound, how does the Inhibition (Staphylococcus aureus; 32 ug/mL) read?
Answer: Its Inhibition is 11.07% and 11.98%.

Question: And the Inhibition (Escherichia coli; 32 ug/mL)?
Answer: Its Inhibition is 9.03% and 16.34%.

Question: Which results are given for CCCNC(=O)C(Cc1ccccc1C)NC(=O)c1ccc(C(F)(F)F)cc1 (stereo not given)?
Answer: Inhibition (Staphylococcus aureus): 28.42%; Inhibition (Escherichia coli): 15.38%

Question: Which Inhibition (Staphylococcus aureus; 32 ug/mL) does the source give for NC(=O)[C@@H]1CCCN1C(=O)c1ccccn1 here?
Answer: Its Inhibition is 30.13% and 31.7%.

Question: And the Inhibition (Escherichia coli; 32 ug/mL)?
Answer: Its Inhibition is 20.95% and 16.57%.

Question: Which results are given for NC(Cc1ccc(F)c(F)c1)C(=O)O.O=C(O)C(F)(F)F (stereo not given)?
Answer: Inhibition (Staphylococcus aureus; 32 ug/mL): 14.42% and 15.4%; Inhibition (Escherichia coli; 32 ug/mL): 15.3% and 11.55%

Question: What does the source list for [C-]#[N+]c1ccc(C(=O)NC(CC#C)C(=O)NCCC)cc1 (stereo not given)?
Answer: Inhibition (Staphylococcus aureus): 27.84%; Inhibition (Escherichia coli): 17.34%

Question: With CCCNC(=O)C(Cc1ccccc1)NC(=O)c1ccc(F)cc1 (stereo not given) as the compound, how does the Inhibition (Staphylococcus aureus) read?
Answer: The Inhibition was 30.52%.

Question: What about the Inhibition (Escherichia coli) of the same compound?
Answer: Its Inhibition is 11.25%.

Question: CC(C)C[C@H](NC(=O)c1cccnc1)C(N)=O was tested. Which Inhibition (Staphylococcus aureus; 32 ug/mL) did it give?
Answer: Its Inhibition is 11.42% and -3.35%.

Question: And the Inhibition (Escherichia coli; 32 ug/mL)?
Answer: The Inhibition was -6.61% and -6.83%.

Question: Which results are given for O=C(NC(Cc1ccc(Cl)nc1)C(=O)O)c1ccccc1 (stereo not given)?
Answer: Inhibition (Staphylococcus aureus; 32 ug/mL): 22.85% and 23.42%; Inhibition (Escherichia coli; 32 ug/mL): 9.12% and 5.81%

Question: How did the Inhibition (Staphylococcus aureus) turn out when CCCNC(=O)C(Cc1ccc(F)cc1)NC(=O)c1ccccc1 (stereo not given) was run?
Answer: The Inhibition was 25.83%.

Question: What about the Inhibition (Escherichia coli) of the same compound?
Answer: Its Inhibition is 9.01%.

Question: For NC(=O)[C@H](Cc1ccccc1)NC(=O)c1c(F)c(F)c(F)c(F)c1F, which Inhibition (Staphylococcus aureus; 32 ug/mL) is on record?
Answer: The Inhibition was 22.06% and 27.14%.

Question: What about the Inhibition (Escherichia coli; 32 ug/mL) of the same compound?
Answer: The Inhibition was 6.54% and 12.4%.

Question: Which Inhibition (Staphylococcus aureus) does the source give for [C-]#[N+]c1ccc(C(=O)NC(CC)C(=O)NCCC)cc1 (stereo not given) here?
Answer: The Inhibition was 19.19%.

Question: And the Inhibition (Escherichia coli)?
Answer: The Inhibition was 3.26%.

Question: What does the source list for Cc1ccc(C(=O)NC(Cc2cc(F)c(F)cc2F)C(=O)O)cc1 (stereo not given)?
Answer: Inhibition (Staphylococcus aureus; 32 ug/mL): 24.46% and 19.13%; Inhibition (Escherichia coli; 32 ug/mL): 4.35% and 11.7%

Question: What does the source list for NC(Cc1ccccc1I)C(=O)O.O=C(O)C(F)(F)F (stereo not given)?
Answer: Inhibition (Staphylococcus aureus; 32 ug/mL): 9.99% and 15.72%; Inhibition (Escherichia coli; 32 ug/mL): 13.12% and 15.99%

Question: For O=C(Cc1cccc(Br)c1)N[C@@H](Cc1ccccc1)C(=O)O, which Inhibition (Staphylococcus aureus; 32 ug/mL) is on record?
Answer: Its Inhibition is 8.37% and -0.37%.

Question: What about the Inhibition (Escherichia coli; 32 ug/mL) of the same compound?
Answer: The Inhibition was 5.53% and 8.68%.

Question: What does the source list for O=C(N[C@@H](Cc1ccccc1)C(=O)O)C1CCCCC1?
Answer: Inhibition (Staphylococcus aureus; 32 ug/mL): 12.87% and 13.13%; Inhibition (Escherichia coli; 32 ug/mL): 2.23% and -1.68%

Question: CCCNC(=O)C(Cc1ccccc1)NC(=O)Cc1ccccc1 (stereo not given) was tested. Which Inhibition (Staphylococcus aureus) did it give?
Answer: Its Inhibition is 29.57%.

Question: What about the Inhibition (Escherichia coli) of the same compound?
Answer: Its Inhibition is 14.02%.

Question: With Cc1ccc(C(=O)NC(Cc2ccccc2C#N)C(=O)O)cc1 (stereo not given) as the compound, how does the Inhibition (Staphylococcus aureus; 32 ug/mL) read?
Answer: The Inhibition was 24.12% and 21.1%.

Question: And the Inhibition (Escherichia coli; 32 ug/mL)?
Answer: The Inhibition was 12.75% and 9.35%.

Question: Which results are given for NC(Cc1ccccc1F)C(=O)O.O=C(O)C(F)(F)F (stereo not given)?
Answer: Inhibition (Staphylococcus aureus; 32 ug/mL): 11.55% and 11.5%; Inhibition (Escherichia coli; 32 ug/mL): 17.44% and 15.69%

Question: For CC(C)[C@H](NC(=O)c1cccc(C(F)(F)F)c1)C(=O)O, which Inhibition (Staphylococcus aureus; 32 ug/mL) is on record?
Answer: The Inhibition was 19.09% and 11.5%.

Question: And the Inhibition (Escherichia coli; 32 ug/mL)?
Answer: Its Inhibition is 0.57% and -0.75%.

Question: For [C-]#[N+]c1ccc(C(=O)NC(Cc2ccccc2F)C(=O)NCCC)cc1 (stereo not given), which Inhibition (Staphylococcus aureus) is on record?
Answer: Its Inhibition is 22.89%.

Question: And the Inhibition (Escherichia coli)?
Answer: Its Inhibition is 11.79%.

Question: NC(=O)[C@H](Cc1ccccc1)NC(=O)c1cccnc1 was tested. Which Inhibition (Staphylococcus aureus; 32 ug/mL) did it give?
Answer: Its Inhibition is 29.26% and 26.43%.

Question: And the Inhibition (Escherichia coli; 32 ug/mL)?
Answer: The Inhibition was 20.31% and 18.99%.
